Experiment in all cases: DAPPL (digital affinity profiling via proximity ligation, sequencing); 10 mM Tris-HCl pH 7.5, 50 mM NaCl, 1 mM DTT, 4% glycerol, room temperature, 30 min; GST-TFs on glutathione beads, 16-mer random dsDNA library, 0.1% formaldehyde crosslink after washing; high values mean tight binding
The target in assay [1] is T1, FLI1 (Homo sapiens, UniProt Q01543 1-452).
T1 sequence: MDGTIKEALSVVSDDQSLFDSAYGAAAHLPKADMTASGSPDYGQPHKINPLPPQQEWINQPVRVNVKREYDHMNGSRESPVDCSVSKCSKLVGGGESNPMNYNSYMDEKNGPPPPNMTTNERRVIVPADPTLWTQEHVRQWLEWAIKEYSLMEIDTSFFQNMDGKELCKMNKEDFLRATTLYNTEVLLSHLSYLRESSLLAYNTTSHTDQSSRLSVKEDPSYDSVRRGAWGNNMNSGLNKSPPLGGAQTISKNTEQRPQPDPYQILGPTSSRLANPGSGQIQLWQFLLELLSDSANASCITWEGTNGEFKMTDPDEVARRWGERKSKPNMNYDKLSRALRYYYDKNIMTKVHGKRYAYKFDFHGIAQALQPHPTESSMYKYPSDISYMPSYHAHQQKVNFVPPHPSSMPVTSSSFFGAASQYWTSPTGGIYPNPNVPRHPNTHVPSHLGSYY
The note with it: protein: recombinant; tags: N-terminal GST; dsDNA, one strand shown. The procedure, abridged: (§1)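 Sequencing on an Illumina NextSeq500 followed washing, crosslinking with 0.1% formaldehyde, proximity ligation (BsaI/T4 ligase, 1 h, 37 °C) and PCR amplification of pools that had been incubated for 30 min at room temperature with 200 nmole of a random double-stranded 16-mer DNA library in Tris/NaCl/DTT/glycerol buffer. Each pool held DNA-barcoded human transcription factors, expressed in yeast as GST fusions and captured on glutathione beads, plus a tag-only sample. Binding signal is a hexamer's read frequency for a factor divided by its frequency in the tag-only sample.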

Assay [2] addresses T2, ELK1 (Homo sapiens, UniProt P19419 1-428).
T2 sequence: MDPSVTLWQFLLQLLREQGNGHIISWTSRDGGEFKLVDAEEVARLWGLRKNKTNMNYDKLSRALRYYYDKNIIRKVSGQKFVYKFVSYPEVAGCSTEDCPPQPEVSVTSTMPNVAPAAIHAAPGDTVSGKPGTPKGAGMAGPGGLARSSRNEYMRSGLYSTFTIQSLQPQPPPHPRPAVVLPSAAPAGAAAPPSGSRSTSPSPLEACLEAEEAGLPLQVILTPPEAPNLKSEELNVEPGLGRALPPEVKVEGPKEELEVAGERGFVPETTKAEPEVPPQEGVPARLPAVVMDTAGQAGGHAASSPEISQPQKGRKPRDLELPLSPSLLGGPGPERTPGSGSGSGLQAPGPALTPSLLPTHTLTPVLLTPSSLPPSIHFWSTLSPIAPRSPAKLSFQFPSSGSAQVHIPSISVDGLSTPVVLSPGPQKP
The note with it: protein: recombinant; tags: N-terminal GST; dsDNA, one strand shown. In outline:
as §1

In assay [3] the target is T3, GABPA (Homo sapiens, UniProt Q06546 1-454).
T3 sequence: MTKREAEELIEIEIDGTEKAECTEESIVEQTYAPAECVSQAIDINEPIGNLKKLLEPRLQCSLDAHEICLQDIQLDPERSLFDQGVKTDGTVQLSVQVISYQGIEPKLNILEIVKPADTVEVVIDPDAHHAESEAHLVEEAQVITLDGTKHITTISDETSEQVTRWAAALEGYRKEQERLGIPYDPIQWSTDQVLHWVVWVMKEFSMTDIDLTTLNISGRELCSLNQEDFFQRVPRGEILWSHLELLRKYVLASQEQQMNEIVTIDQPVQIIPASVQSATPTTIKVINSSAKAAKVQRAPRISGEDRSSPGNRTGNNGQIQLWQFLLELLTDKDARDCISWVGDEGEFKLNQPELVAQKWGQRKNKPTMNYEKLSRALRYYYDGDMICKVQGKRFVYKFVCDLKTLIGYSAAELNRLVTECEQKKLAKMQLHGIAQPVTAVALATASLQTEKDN
The note with it: protein: recombinant; tags: N-terminal GST; dsDNA, one strand shown. The procedure, abridged: as §1

The target in assay [4] is T4, ERG (Homo sapiens, UniProt P11308 1-479).
T4 sequence: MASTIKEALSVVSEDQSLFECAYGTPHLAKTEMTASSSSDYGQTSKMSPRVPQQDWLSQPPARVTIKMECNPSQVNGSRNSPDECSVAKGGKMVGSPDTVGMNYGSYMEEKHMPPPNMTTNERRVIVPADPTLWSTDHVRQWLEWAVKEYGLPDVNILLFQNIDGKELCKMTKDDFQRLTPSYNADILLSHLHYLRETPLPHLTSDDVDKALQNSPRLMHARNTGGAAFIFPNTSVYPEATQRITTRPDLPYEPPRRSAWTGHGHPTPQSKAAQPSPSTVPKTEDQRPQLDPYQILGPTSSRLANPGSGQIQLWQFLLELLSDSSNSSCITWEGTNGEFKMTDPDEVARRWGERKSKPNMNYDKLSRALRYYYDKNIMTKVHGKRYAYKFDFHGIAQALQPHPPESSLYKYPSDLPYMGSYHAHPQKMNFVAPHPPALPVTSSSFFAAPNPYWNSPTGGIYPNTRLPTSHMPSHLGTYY
The note with it: protein: recombinant; tags: N-terminal GST; dsDNA, one strand shown. The procedure, abridged: as §1

Assay [5] deals with ELF1 (Homo sapiens, UniProt P32519 1-619). The settings on record: protein: recombinant; tags: N-terminal GST; dsDNA, one strand shown. In outline:
as §1

The target of assay [6] is T5, EHF (Homo sapiens, UniProt Q9NZC4 1-300).
T5 sequence: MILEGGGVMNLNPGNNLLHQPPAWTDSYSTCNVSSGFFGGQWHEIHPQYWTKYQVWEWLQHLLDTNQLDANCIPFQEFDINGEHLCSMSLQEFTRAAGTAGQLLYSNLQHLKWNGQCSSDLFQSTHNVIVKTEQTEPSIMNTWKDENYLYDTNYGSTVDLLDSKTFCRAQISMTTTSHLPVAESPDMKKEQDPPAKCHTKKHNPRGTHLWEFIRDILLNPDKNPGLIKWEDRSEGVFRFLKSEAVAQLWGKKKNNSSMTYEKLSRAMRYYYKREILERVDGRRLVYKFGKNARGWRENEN
The note with it: protein: recombinant; tags: N-terminal GST; dsDNA, one strand shown. The procedure, abridged: as §1

Assay [7] deals with SPI1 (Homo sapiens, UniProt P17947 1-270). The note with it: protein: recombinant; tags: N-terminal GST; dsDNA, one strand shown. In outline:
as §1

The target of assay [8] is SPIB (Homo sapiens, UniProt Q01892 1-262). The settings on record: protein: recombinant; tags: N-terminal GST; dsDNA, one strand shown. In outline:
as §1

Assay [9] deals with T6, ELK3 (Homo sapiens, UniProt P41970 1-407).
T6 sequence: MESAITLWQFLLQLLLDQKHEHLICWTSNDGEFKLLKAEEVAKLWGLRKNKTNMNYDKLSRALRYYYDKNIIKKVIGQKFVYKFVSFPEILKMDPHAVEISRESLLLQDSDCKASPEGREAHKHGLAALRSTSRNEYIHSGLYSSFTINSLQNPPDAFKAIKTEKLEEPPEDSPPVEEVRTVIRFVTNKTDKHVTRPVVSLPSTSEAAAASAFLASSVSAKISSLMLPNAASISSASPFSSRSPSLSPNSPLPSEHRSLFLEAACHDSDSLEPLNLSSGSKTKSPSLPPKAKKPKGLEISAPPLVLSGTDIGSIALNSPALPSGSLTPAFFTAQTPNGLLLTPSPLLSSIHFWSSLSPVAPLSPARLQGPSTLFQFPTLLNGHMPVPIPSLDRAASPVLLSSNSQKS
The note with it: protein: recombinant; tags: N-terminal GST; dsDNA, one strand shown. In outline:
as §1

The target of assay [10] is T7, FEV (Homo sapiens, UniProt Q99581 1-238).
T7 sequence: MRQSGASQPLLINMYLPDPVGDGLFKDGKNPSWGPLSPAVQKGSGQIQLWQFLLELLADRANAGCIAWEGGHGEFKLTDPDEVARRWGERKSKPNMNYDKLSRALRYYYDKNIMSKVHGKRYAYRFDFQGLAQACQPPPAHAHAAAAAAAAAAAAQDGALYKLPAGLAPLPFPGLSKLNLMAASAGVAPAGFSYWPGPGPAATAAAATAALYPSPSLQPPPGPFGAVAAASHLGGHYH
The settings on record: protein: recombinant; tags: N-terminal GST; dsDNA, one strand shown. The procedure, abridged:
as §1

For assay [11], the target named is ETV5 (Homo sapiens, UniProt P41161 1-510). The settings on record: protein: recombinant; tags: N-terminal GST; dsDNA, one strand shown. The procedure, abridged:
as §1

In assay [12] the target is HSF1 (Homo sapiens, UniProt Q00613 1-529). The settings on record: protein: recombinant; tags: N-terminal GST; chain copies: 3; dsDNA, one strand shown. The procedure, abridged: as §1
Sequence of HSF1 (Q00613 whole entry): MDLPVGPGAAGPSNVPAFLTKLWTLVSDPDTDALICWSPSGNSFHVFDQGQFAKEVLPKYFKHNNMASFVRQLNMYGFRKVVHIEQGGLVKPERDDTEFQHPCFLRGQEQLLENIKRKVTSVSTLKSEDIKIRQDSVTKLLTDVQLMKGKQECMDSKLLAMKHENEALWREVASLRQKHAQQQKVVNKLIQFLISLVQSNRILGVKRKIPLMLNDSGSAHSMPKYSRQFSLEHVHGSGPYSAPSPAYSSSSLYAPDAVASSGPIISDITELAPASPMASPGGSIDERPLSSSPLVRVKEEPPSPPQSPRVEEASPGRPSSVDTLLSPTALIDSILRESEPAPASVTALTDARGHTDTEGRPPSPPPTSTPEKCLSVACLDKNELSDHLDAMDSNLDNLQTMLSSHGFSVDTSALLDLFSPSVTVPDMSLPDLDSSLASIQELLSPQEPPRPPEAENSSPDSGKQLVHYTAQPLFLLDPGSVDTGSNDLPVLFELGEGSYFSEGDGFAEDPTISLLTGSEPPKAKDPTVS
In assay [13] the target is T8, SPIC (Homo sapiens, UniProt Q8N5J4 1-248).
T8 sequence: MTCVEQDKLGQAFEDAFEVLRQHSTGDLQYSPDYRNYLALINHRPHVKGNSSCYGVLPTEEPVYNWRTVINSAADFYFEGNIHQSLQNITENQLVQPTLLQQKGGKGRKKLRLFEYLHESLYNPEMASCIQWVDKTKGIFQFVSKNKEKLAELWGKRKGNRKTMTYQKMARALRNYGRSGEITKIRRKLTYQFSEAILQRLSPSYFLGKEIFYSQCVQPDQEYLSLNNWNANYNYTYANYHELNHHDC
The note with it: protein: recombinant; tags: N-terminal GST; dsDNA, one strand shown. In outline: as §1

Assay [14] concerns the target ELF4 (Homo sapiens, UniProt Q99607 1-663). The note with it: protein: recombinant; tags: N-terminal GST; dsDNA, one strand shown. In outline:
as §1

Assay [15] deals with T9, ELK4 (Homo sapiens, UniProt P28324-2 1-405).
T9 sequence: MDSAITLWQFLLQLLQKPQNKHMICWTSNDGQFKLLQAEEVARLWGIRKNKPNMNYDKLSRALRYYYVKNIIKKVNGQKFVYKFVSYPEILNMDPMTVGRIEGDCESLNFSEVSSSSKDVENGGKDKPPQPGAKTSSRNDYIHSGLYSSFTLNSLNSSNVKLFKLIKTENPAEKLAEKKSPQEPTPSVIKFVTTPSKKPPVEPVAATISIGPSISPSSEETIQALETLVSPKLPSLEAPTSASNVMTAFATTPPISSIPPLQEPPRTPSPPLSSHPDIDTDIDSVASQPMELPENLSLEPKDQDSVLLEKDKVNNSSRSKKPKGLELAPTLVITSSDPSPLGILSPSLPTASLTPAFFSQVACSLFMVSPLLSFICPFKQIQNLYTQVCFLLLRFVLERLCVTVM
The settings on record: protein: recombinant; tags: N-terminal GST; dsDNA, one strand shown. In outline:
as §1

In assay [16] the target is T10, ETV2 (Homo sapiens, UniProt O00321 1-342).
T10 sequence: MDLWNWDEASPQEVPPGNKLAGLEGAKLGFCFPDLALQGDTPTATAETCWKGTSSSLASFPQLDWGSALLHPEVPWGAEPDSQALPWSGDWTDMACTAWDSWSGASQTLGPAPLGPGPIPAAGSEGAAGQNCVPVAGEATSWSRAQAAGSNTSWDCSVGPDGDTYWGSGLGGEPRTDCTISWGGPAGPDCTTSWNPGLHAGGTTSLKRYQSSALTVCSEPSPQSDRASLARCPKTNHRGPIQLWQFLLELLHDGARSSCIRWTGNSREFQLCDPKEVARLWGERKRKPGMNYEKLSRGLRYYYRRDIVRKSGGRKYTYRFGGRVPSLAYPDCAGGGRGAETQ
The note with it: protein: recombinant; tags: N-terminal GST; dsDNA, one strand shown. In outline:
as §1

Assay [17] deals with T11, ELF3 (Homo sapiens, UniProt P78545 1-371).
T11 sequence: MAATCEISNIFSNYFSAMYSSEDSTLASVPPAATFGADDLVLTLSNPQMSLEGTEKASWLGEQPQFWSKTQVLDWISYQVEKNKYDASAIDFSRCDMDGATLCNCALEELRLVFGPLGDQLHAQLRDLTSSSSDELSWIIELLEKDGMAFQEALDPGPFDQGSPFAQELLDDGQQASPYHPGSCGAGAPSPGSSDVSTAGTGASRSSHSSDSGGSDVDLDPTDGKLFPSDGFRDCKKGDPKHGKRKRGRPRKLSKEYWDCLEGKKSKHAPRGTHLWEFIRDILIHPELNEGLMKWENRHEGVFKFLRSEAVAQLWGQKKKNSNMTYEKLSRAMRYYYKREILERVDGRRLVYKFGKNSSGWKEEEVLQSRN
The settings on record: protein: recombinant; tags: N-terminal GST; dsDNA, one strand shown. The procedure, abridged:
as §1

Assay [18] addresses ETV1 (Homo sapiens, UniProt P50549 1-477). The note with it: protein: recombinant; tags: N-terminal GST; dsDNA, one strand shown. The procedure, abridged: as §1

Sequence of ELF1 (P32519 whole entry): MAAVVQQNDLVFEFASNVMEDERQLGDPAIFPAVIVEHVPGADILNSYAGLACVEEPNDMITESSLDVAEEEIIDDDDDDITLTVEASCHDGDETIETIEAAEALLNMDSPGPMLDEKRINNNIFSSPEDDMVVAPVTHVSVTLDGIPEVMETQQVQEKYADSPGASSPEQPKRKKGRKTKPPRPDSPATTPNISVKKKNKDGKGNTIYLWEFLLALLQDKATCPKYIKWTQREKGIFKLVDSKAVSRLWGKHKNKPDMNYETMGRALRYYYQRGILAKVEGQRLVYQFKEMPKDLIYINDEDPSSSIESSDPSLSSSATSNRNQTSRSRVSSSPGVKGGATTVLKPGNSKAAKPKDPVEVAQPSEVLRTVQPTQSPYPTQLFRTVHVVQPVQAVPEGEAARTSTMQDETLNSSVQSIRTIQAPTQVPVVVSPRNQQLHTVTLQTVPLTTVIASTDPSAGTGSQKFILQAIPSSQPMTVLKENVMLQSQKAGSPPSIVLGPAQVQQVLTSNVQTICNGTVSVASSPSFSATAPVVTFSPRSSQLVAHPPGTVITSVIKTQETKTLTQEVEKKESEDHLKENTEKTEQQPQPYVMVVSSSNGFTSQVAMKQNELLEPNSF
Sequence of ETV1 (P50549 whole entry): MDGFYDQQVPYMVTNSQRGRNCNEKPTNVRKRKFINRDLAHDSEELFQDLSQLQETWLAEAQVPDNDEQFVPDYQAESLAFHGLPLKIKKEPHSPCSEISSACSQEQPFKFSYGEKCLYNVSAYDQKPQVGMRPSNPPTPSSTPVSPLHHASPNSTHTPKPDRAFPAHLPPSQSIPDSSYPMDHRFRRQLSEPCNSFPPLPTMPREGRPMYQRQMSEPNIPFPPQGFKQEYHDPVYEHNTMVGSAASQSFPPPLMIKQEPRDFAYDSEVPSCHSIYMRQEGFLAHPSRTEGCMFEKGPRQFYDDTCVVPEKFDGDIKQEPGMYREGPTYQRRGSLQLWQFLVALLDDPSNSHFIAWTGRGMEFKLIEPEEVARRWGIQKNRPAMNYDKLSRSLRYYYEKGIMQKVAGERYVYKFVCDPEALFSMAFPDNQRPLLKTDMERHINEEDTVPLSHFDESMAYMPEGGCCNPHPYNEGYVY
Sequence of ELF4 (Q99607 whole entry): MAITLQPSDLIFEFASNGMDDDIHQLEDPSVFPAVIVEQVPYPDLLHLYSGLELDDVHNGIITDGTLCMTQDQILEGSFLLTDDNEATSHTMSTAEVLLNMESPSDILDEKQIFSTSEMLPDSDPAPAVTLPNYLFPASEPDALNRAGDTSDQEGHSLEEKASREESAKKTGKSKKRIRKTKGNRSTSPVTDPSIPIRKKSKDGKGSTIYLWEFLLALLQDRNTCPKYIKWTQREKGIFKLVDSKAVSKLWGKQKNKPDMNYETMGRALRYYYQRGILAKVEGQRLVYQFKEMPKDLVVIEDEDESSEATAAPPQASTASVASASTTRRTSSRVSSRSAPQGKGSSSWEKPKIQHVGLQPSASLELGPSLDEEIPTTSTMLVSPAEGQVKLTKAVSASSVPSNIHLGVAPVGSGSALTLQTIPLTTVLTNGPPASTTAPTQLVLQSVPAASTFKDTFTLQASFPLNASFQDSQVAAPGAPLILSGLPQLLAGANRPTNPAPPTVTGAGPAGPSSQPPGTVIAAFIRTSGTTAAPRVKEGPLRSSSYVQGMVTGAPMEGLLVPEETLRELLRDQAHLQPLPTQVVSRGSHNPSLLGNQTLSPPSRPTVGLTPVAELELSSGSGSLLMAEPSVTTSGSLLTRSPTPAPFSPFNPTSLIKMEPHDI
Sequence of ETV5 (P41161 whole entry): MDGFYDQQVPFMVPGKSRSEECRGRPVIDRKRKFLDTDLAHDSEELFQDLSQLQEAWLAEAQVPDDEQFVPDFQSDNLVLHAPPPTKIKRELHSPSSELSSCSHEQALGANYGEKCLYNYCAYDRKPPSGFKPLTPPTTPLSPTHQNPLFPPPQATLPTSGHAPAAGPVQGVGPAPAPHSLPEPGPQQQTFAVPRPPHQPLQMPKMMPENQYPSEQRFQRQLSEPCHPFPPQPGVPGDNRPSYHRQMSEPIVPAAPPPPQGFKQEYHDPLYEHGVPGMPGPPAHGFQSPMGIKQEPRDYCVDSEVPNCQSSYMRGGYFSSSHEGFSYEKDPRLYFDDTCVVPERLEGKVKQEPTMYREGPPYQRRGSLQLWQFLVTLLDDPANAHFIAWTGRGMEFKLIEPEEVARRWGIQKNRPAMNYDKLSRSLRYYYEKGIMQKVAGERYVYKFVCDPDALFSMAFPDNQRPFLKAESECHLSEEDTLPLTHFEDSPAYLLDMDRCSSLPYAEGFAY
Sequence of SPIB (Q01892 whole entry): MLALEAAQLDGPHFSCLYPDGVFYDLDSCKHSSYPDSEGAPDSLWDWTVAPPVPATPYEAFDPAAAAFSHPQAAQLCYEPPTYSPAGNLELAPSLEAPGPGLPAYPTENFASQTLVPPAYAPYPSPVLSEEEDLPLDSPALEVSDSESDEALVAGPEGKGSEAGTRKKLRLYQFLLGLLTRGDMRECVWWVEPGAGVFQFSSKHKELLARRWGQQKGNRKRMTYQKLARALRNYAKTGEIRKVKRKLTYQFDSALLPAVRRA

Regarding TGCTAC, the binding signal was 1.35 fold enrichment (6-mer frequency, TF over GST control) in assay [1]; 1.26 fold enrichment (6-mer frequency, TF over GST control) in assay [2]; 1.24 fold enrichment (6-mer frequency, TF over GST control) in assay [3]; 1.27 fold enrichment (6-mer frequency, TF over GST control) in [4]; 1.25 fold enrichment (6-mer frequency, TF over GST control) in assay [5]; 1.23 fold enrichment (6-mer frequency, TF over GST control) in assay [6]. Further, the binding signal in assay [7] was 1.29 fold enrichment (6-mer frequency, TF over GST control); in assay [8], 1.25 fold enrichment (6-mer frequency, TF over GST control); in assay [9], 1.26 fold enrichment (6-mer frequency, TF over GST control); in assay [10] it was 1.36 fold enrichment (6-mer frequency, TF over GST control); in assay [11] it was 1.25 fold enrichment (6-mer frequency, TF over GST control); in assay [12], 1.03 fold enrichment (6-mer frequency, TF over GST control). The binding signal in [13] was 1.41 fold enrichment (6-mer frequency, TF over GST control); in assay [14] it was 1.23 fold enrichment (6-mer frequency, TF over GST control); in assay [15], 1.4 fold enrichment (6-mer frequency, TF over GST control); in assay [16] it was 1.24 fold enrichment (6-mer frequency, TF over GST control); in assay [17] it was 1.25 fold enrichment (6-mer frequency, TF over GST control); in assay [18] it was 1.42 fold enrichment (6-mer frequency, TF over GST control).
